High-throughput results deposited in PubChem BioAssay by National Center for Advancing Translational Sciences (NCATS).
Most compounds without a hit are left out; they make up all but 12% or so of the library.
BAZ2B inh: inhibitors of human BAZ2B bromodomain; AlphaScreen BAZ2B-H3K14Ac peptide displacement; Potency, µM (doses to about 114 µM), without a hit: top-dose activity change, negative = inhibition, most hits filed as inhibitors; 360,000 compounds, 4.4% hits; Q9UIF8; note: % is set by controls: 0 for no effect and ±100 for the full control effect; nearly all actives have a fitted effect of over 60% in size
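In this displacement format the biotinylated H3(5-23) peptide acetylated at Lys14 serves as ligand at 50 nM, with BAZ2B at 50 nM in PBS pH 7.4 containing 0.01% Tween-20. Donor and acceptor beads are 10 ug/mL final.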
HP1b binding inh: inhibitors of HP1-beta chromodomain binding to methylated histone tails. P83916. AlphaScreen HP1-beta / biotin-H3K9me3 peptide binding. Potency, µM (series often up to 114 µM), inactives show at the highest dose activity change, negative = inhibition, actives largely listed as inhibitors. 390,000 compounds, 0.56% hits. AID 540317; note: nearly all actives have a fitted effect of over 70% in size
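HP1-beta protein (50 nM final) preincubated 30 min at room temperature with biotinylated H3(1-18)K9me3 peptide (50 nM) in PBS pH 7.4, 0.01% Tween-20, then compound added for 30 min. AlphaScreen streptavidin donor/nickel chelate acceptor beads (10 ug/mL final), 30 min dark, luminescence read.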
G9a inh: blocks human histone lysine methyltransferase G9a; Q96KQ7; G9a H3K9 monomethylation, AlphaScreen, 2 h; Potency, µM (titrated, usually from 102 µM), inactives show at the highest dose activity, negative = inhibition, usual class: inhibitors; 350,000 compounds, 8.8% hits; note: % is set by controls: 0 for no effect and ±100 for the full control effect; nearly all actives have a fitted effect of over 75% in size
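Quantitative HTS format: methyltransferase activity on a biotin-tagged H3K9 peptide is measured by AlphaScreen, using a rabbit anti-monomethyl-H3K9 antibody with streptavidin donor and anti-IgG acceptor beads. Final levels are 20 nM enzyme, 500 nM peptide, 20 uM SAM; 2 h RT.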
Sfp inh: blocks B. subtilis Sfp PPTase activity. Q9F4F7. Biochemical Sfp PPTase activity, qHTS. Potency, µM, inactives show largest response in the series, negative = inhibition, hits mostly inhibitors. 310,000 compounds, 3.5% hits. AID 1490;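 note: the enzyme is Sfp with the accession as filed and its product quenches rhodamine fluorescence; 0% = enzyme reaction without inhibitor and -100% = no enzyme wells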
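With Hepes-Na pH 7.6 buffer containing 10 mM MgCl2, Sfp (15 nM) modified BHQ-2-YbbR (12.5 uM) using rhodamine-CoA (5 uM). Two reads 30 minutes apart at 525/598 nm yielded each well's rate.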
JMJD2A Tudor inh: inhibitors of human JMJD2A Tudor domain | 390,000 compounds, 4.4% hits | O75164 | AlphaScreen JMJD2A-Tudor / H3K4me3 peptide binding | Potency, µM (doses to about 114 µM), for the others: top-dose activity change, negative = inhibition, hits mostly inhibitors; note: % is set by controls: 0 for no effect and ±100 for the full control effect; nearly all actives have a fitted effect of over 50% in size
TDP1 inh: TDP1 (human) enzyme inhibition. recombinant TDP1, AlphaScreen DNA substrate cleavage. Potency, µM (titrated, usually from 130 µM), for inactives: top-dose activity change, negative = inhibition, usual class: inhibitors. 350,000 compounds, 0.28% hits. AID 485290; note: % is set by controls: 0 for no effect and ±100 for the full control effect; nearly all actives have a fitted effect of over 40% in size
Target sequence (Q9NUW8 whole entry, looked up): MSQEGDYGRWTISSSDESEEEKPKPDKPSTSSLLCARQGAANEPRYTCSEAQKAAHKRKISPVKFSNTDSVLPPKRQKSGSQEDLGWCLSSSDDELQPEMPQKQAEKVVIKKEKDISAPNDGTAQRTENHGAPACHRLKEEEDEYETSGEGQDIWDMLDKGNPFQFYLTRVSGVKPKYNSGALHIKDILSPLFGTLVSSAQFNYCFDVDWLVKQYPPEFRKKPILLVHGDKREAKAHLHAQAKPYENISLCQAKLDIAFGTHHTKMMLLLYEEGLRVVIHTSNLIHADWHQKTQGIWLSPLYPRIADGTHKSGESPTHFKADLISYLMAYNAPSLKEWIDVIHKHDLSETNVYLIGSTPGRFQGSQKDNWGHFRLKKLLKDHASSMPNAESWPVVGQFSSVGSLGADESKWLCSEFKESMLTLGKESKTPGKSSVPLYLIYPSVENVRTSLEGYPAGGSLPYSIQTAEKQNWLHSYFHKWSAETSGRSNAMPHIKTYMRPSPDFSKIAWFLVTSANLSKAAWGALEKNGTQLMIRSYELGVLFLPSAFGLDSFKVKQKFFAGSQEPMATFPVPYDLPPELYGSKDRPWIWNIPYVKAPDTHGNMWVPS
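Signal: AlphaScreen proximity between streptavidin donor and anti-FITC acceptor beads on intact substrate. Reaction: Tdp1 1 nM, substrate 15 nM final, 5 min RT after 15 min compound preincubation.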
* hit, by the source's call; u = inconclusive; x = not tested or not shown; ! = a repeat was not active; [ ] = another dose, or the depositor's remark. Calls come from the whole dose curve; as a rule, active = well fitted curve in the direction sought with a large enough effect; inconclusive = small, poorly fitted or top-dose-only effect, or another doubt; inactive = no such curve, though single readings can be large; an effect the other way counts as inactive or inconclusive. Potency is the fitted concentration of half-maximal effect.

SMILES	BAZ2B inh	HP1b binding inh	G9a inh	Sfp inh	JMJD2A Tudor inh	TDP1 inh
Cc1ccc(NC(=O)c2ccc3c(c2)CCN3S(C)(=O)=O)cc1C	-3.8%	-12.9%	18.2%[59 µM]	16.5%	15.8µM*	x
C[c-]1[c-](C)[c-](C)[c-](C)[c-]1C.[Fe].c1cc2nccc(N3CCCC3)[c-]2c1 (centres undefined)	39.8µM*	17.8µM*!	u	89.1µM*!	44.7µM*	7.94µM*!
COc1cccc(NC2=Nc3cccc4cccc2c34)c1	39.8µM*	-36.2%	u	6.6%	44.7µM*	2.7%
COc1ccccc1C(=O)NCCSCc1c(F)cccc1Cl	8.4%	38.6%	70.8µM*	9.5%	6.1%	x
COc1ccc(-c2cc(C(=O)N3CCN(c4cccc(C)c4C)CC3)c3ccccc3n2)cc1OC	-6.4%	25.0%	u	x	-18.6%	-5.6%[0.505 µM]
C=CCn1c(SCCN2CCOCC2)nc2c1c(=O)[nH]c(=O)n2C	13.2%	30.3%	-34.2%[12.7 µM]	-6.5%	0.6%	2.1%
O=C(c1csnn1)N1CCC2(CC1)CN(c1cccc(-c3ccccc3)c1)C2	x	x	6.1%[12.7 µM]	-19.0%	x	x
CC(=O)N1N=C(c2ccc(NS(C)(=O)=O)cc2)CC1c1ccc2nccnc2c1 (centres undefined)	-15.0%	45.6%	-3.6%	14.1%	0.7%	5.6%
CCOc1cc(C(=O)Nc2ccccc2F)cc(Br)c1OCC	-3.3%	28.2%	14.2%[59 µM]	10.1%	24.8%	0.0%
O=C(O)c1cc2c(ccc3ccccc32)o1	-2.1%	34.0%	u	1.0%	-15.1%	u
CC(=O)c1ccc(S(=O)(=O)Nc2ccc(C(=O)N(C)CC(=O)Nc3cccc(C)c3C)cc2)cc1	-38.7%	35.3%	-25.3%[59 µM]	x	-27.1%	2.7%
Cc1nc(CN(C)C(=O)c2ccccc2OC2CCN(S(C)(=O)=O)CC2)cs1	-20.4%	13.3%	3.5%	9.8%	-23.1%	-1.2%
COCc1cc(C)nc(N/N=C/c2ccc(-c3ccc(C(=O)O)c(Cl)c3)o2)c1C#N	79.4µM*	x	11.2µM*	-5.6%	x	28.2µM*
Cc1nc(N2C(=O)C(=O)/C(=C(/O)c3ccccc3)C2c2ccco2)sc1C (centres undefined)	-0.4%	5.4%	u	14.1%	u	-5.9%
O=C(NC1CCCCCC1)c1ccc(Br)o1	0.0%	28.9%	-17.3%	10.8%	-1.4%	3.0%[0.0935 µM]
Fc1ccc(NCc2nnc3n2CCCCC3)cc1Cl	6.6%	16.0%[57 µM]	8.7%[59 µM]	x	-14.6%	2.7%
Cc1ccc(Nc2nnc(SCC(=O)c3ccc(O)cc3O)s2)cc1	-12.8%	-8.9%	31.6µM*	-5.0%	-33.1%	x
O=C(NC1CCCCCC1)C1CCN(C(=O)N2CCOc3ccc(Cl)cc32)CC1	u	-9.4%	7.94µM*	x	u	7.8%
Cc1cc(C(=O)O)c(=O)[nH]c1C	u	-4.9%	70.8µM*	12.6%	22.4µM*	-1.9%
CC(C)CC(NC(=O)C(CO)NC(=O)C1CCC(=O)N1)C(N)=O (centres undefined)	x	23.7%	21.6%	9.9%	9.1%	0.0%
COc1ccc2c(c1)CCc1sc(NC(=O)c3ccco3)nc1-2	-33.9%	-16.3%	39.8µM*	u	-30.5%	4.9%
CS(=O)(=O)c1ncc(Cl)c(C(=O)Nc2ccc3ccccc3c2)n1	-36.5%	41.3%	10µM*	12.6µM*	2.8%	-3.6%
NS(=O)(=O)c1ccc(CCNC(=O)C2CCCN2S(=O)(=O)c2cccc3nsnc23)cc1 (centres undefined)	-3.0%	30.0%	79.4µM*	8.2%	-2.3%	4.5%
O=C(Cc1ccccc1Cl)c1ccccc1	x	27.6%[57 µM]	x	x	40.0%	x
CC(=O)NCCc1ccc(S(=O)(=O)Nc2ccc3c(c2)OCCO3)cc1	x	17.3%	x	x	-15.4%	x
